Reference: the supplement of paper PMC11417369
± gives the standard deviation of the averaged measurements. Whole data set: some 25,000 sequences, median “ln(normalized median fluorescence intensity)” near 10, cut for the highest 2% near 12. Many of the other results were omitted from the sample, so the highest values are more common in it than they were.

system: PfAP2-G AP2 domain (GST-tagged); test: gcPBM binding intensity (ln(normalized median fluorescence intensity)); higher = stronger DNA binding
Procedure, shortened: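 Probes on an Agilent 4 × 180k array were primer-extended, double-stranded and 36 bp long, taken from intergenic genomic regions, with negative controls added. GST-tagged P. falciparum DNA-binding domains from E. coli, about 25 μg on average, were applied to the array for 1 h in 1× PBS containing 1% milk, 0.2 mg/ml BSA, 0.5% salmon testes DNA and 0.03% Triton X-100. Binding intensity, obtained after Alexa488 anti-GST antibody detection and a 488 nm scan, is the highest Masliner-normalised natural-log median intensity across replicate spots of either probe orientation.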

| Sequence | gcPBM binding intensity (ln) |
| --- | --- |
| TTTTTGTTCTATATGGTGCATGTTTATATTCGTATT | 10.2 ± 0.19 |
| GATGATAAAATATGTACACACAGTTTATACATTTTG [CACACA_site4055] | 11.3 ± 0.76 |
| TCCTCTTTTATTTTTACACACGCGTAAACATATATA [CACACA_site667] | 10.5 ± 0.4 |
| CAACATTTATATTTTACACACATCATTTAAGCGCTT [CACACA_site992] | 10.09 ± 0.078 |
| TATATACAATATAGGTGTACATTTTTTTATCTATTT [XGTACX_site8431] | 11.3 ± 0.69 |
| ACTTCATTTTATAAGTGTACATAATTTGTTTATATA [XGTACX_site5453] | 11.5 ± 0.85 |
| TAAATTATATTATGCACACTTAAAAATATATTTAAC [CACACA_site3512] | 10.07 ± 0.085 |
| ATGTTCTTATTATTGGTGCAAGAATACACAAGAAAA | 10.4 ± 0.45 |
| TATTTACATTTTAGTAGTACATATATGTATATATAT [XGTACX_site6839] | 11.3 ± 0.79 |
| TTTTTTTCTTTTTGAGGTACGCATTATTTTATTTGT [XGTACX_site6996] | 11.3 ± 0.79 |
| AAAATTTTTTACTTTACACACATTTTGTATATTTTG [CACACA_site1730] | 9.98 ± 0.23 |
| ATTTTATCTTTAAACTGTACGTATTAATATGTAGAA [XGTACX_site3077] | 11.7 ± 1.1 |
| ATAACAAATATGATAGCATGCTACATATTACAACTT [TGCATGCA_site524] | 9.71 ± 0.16 |
| TAAAATATAAGACACACACACATATATTTATATATC [CACACA_site6248] | 9.96 ± 0.099 |
| TATATATATTTATACACACAAACATAATACTACTTA [CACACA_site2022] | 10.3 ± 0.22 |
| AAAAAAAAATTAAACATACACACGTTACTATTTTTA [CACACA_site1687] | 9.64 ± 0.26 |
| CTTTTGCCCAAAAAGGTACACACCACAATGTACATA [CACACA_site809] | 11.6 ± 0.91 |
| AATACATATGGGTGTACACATTATATATATATATAT [CACACA_site4601] | 11.6 ± 0.89 |
| ATAATTTCAATATTTAATATCATATATATATATTTT [GTGCAC_negctrl_site713] | 9.56 ± 0.13 |
| GCATTCATTTTTAATACACACAAAAAAAAAATAAAA [CACACA_site2408] | 10.2 ± 0.42 |
| TCAAAGGAATTTTTATGTACATATAAACTTTATTCT [XGTACX_site3432] | 11.2 ± 0.76 |
| ATATAAGAACAAAATTGTACATAAATATTTATATAA [XGTACX_site7404] | 10.8 ± 0.54 |
| CATATTCCCCCCCACACACACACACCCATACATACC [CACACA_site2303] | 11.7 ± 0.71 |
| TCGGGAGGGGGGAAGCGTACATATATAAAATTATTA [XGTACX_site4683] | 11.7 ± 0.76 |
| CAAAAATTACCCTTGTGTACACATATATTATATGTA [XGTACX_site1124] | 11.6 ± 0.91 |
| TTAAAAAAAAAAAAAAGTACATAAGTATATATAATA [XGTACX_site4295] | 11.7 ± 1 |
| AAATTATTTCCGTGTACACATAAATATATATTTTAT [CACACA_site5121] | 11.8 ± 0.83 |
| ATATATCATCATGTATGTACACACATACATATATTA [XGTACX_site2814] | 11.2 ± 0.74 |
